Screening results from PubChem.
In the library only some 6.8% were active in any assay of this set; here they are far more common.
Pf_Dd2_growth = blocks growth of Plasmodium falciparum Dd2 parasites. AID 1159554. 94,000 tested, 2.3% active. P. falciparum Dd2 growth, SYBR Green, 72 h; active compounds read low. activity change, % at 10 µM; in the data active = activity change below about -80%; inconclusive = no clear call, values can overlap the other calls
C_diff_growth = inhibitors of Clostridium difficile growth. growth activity, negative = inhibition, % at 16 µg/mL (by protocol). Clostridium difficile clinical isolate growth, OD600, 24 h; active compounds read low. AID 1259249. 86,000 tested, 0.25% active;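 active = mean growth activity at or below -80% and every replicate also at or below -80%; inconclusive = mean at or below -80% but some replicate above -80%; inactive = mean growth activity above -80%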;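 note: 0% = DMSO wells and -100% = levofloxacin 16 µg/mL wells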
T_cruzi_growth-1 = blocks T. cruzi growth in NIH3T3 culture. 77,000 tested, 5.9% active. T. cruzi beta-gal in NIH3T3, GalScreen luminescence, 90 h. inhibition, % at 8.34 µM;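 active = mean inhibition above about 93%, with at least 55% of replicates each passing it, limit read from the data, passing the limit was not always enough; inconclusive = only one of those two conditions holds; inactive = neither condition holds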
T_cruzi_growth-2 = blocks T. cruzi growth in NIH3T3 host cells | shares compounds with T_cruzi_growth-1 | T. cruzi beta-gal in NIH3T3, GalScreen luminescence, 90 h | inhibition, % at 8.35 µM | 5,600 tested, 72% active | AID 651739;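 active = mean replicate inhibition above about 95% and at least 55% of replicates individually reaching it, limit read from the data; inconclusive = only one of the two criteria is met; inactive = neither criterion is met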
T_cruzi_growth-3 = blocks T. cruzi growth in NIH3T3 host cells | shares compounds with T_cruzi_growth-1 | T. cruzi beta-gal in NIH3T3, GalScreen luminescence, 90 h | inhibition, % at 2.09 µM | AID 651740 | 5,600 tested, 21% active;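 active = mean inhibition above about 95%, with at least 55% of replicates also reaching it, limit read from the data; inconclusive = meets just one of the two conditions; inactive = meets neither condition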;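 note: plate controls were neutral control median for no effect and positive control median for full effect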
NIH3T3_tox = kills mouse NIH/3T3 fibroblasts. shares compounds with T_cruzi_growth-1. NIH/3T3 viability, CellTiter-Glo ATP luminescence, 90 h. cytotoxicity (signal decrease), % at 8.35 µM. 5,600 tested, 14% active. AID 651742;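 active = mean signal decrease across replicates above about 35% based on untreated-well scatter, with enough replicates individually passing, limit read from the data; inconclusive = no rule stated though some were filed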;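 note: 0% = median of neutral control wells and 100% = median of positive control wells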
NIH3T3_tox_2 = cytotoxicity in mouse NIH/3T3 fibroblasts | 5,600 tested, 56% active | shares compounds with T_cruzi_growth-1 | NIH/3T3 viability, CellTiter-Glo ATP luminescence, 90 h | inhibition, % at 24.9 µM;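 active = mean loss of cell viability signal at or above a set limit, and enough replicates individually reaching it; inconclusive = meets only the mean limit or only the replicate share; inactive = meets neither condition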;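 note: 0% = median of neutral control wells and 100% = median of positive control wells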
Starred values were filed as active, the others as inactive; ? = inconclusive; · = no result given; ! = not confirmed by another sample.

SMILES Pf_Dd2_growth C_diff_growth T_cruzi_growth-1 T_cruzi_growth-2 T_cruzi_growth-3 NIH3T3_tox NIH3T3_tox_2
C[C@H](CO)N1C[C@H](C)[C@H](CN(C)C(=O)Cc2cccnc2)Oc2ncc(-c3cccnc3)cc2C1=O 13 0 74 · · · ·
C[C@@H]1CCCCO[C@H](CN(C)S(=O)(=O)c2ccc(Cl)cc2)[C@@H](C)CN([C@@H](C)CO)C(=O)c2cc(NS(=O)(=O)c3ccc(F)cc3)ccc2O1 -56 0 86 · · · ·
COc1ccc(CN2C[C@H](C)[C@@H](OC)CN(C)C(=O)c3ccc(NC(=O)c4nc5ccccc5s4)cc3OC[C@H]2C)cc1 -52 5 ? 110* 114* 2 6
COc1cccc(NC(=O)N(C)C[C@H]2Oc3cc(C#Cc4ccncc4)ccc3S(=O)(=O)N([C@@H](C)CO)C[C@@H]2C)c1 -54 -2 70 · · · ·
C[C@@H]1CCCCO[C@H](CN(C)S(=O)(=O)c2ccc(Cl)cc2)[C@H](C)CN([C@@H](C)CO)C(=O)c2cc(NC(=O)c3ccccc3)ccc2O1 -74 6 101 · · · ·
O=S(=O)(c1ccccc1)N1CCCCN2[C@H](CO)[C@@H](c3ccc(C#Cc4ccccc4)cc3)[C@H]2C1 -17 75 103* 107* 103* 57* 92*
C[C@@H](NC(=O)C[C@@H]1CC[C@H](NC(=O)C2CC2)[C@@H](CO)O1)c1ccccc1 24 -1 · · · · ·
COC(=O)[C@H]1[C@H](CO)[C@H]2Cn3c(ccc(-c4ccc(F)cc4)c3=O)[C@H]2N1C(=O)C1CC1 6 -5 73 · · · ·
COc1ccc(S(=O)(=O)Nc2ccc3c(c2)C(=O)N([C@H](C)CO)C[C@@H](C)[C@@H](CN(C)C(=O)CCC(F)(F)F)OCCCC[C@H](C)O3)cc1 -46 -2 9 · · · ·
CCc1cnc(N2[C@@H](C#N)[C@@H](c3ccc(C#CCC4CCCC4)cc3)[C@@H]2CO)s1 -41 1 97* 99* 111* -6 104*
C[C@H](CO)N1C[C@H](C)[C@@H](CN(C)Cc2ccc(Oc3ccccc3)cc2)Oc2c(NC(=O)Nc3ccc(F)cc3)cccc2C1=O -18 · 126* 73 -6 -25 -7
C[C@@H]1CCCCO[C@@H](CN(C)Cc2ccc(C(F)(F)F)cc2)[C@H](C)CN([C@@H](C)CO)C(=O)c2cc(NC(=O)NC3CCCCC3)ccc2O1 -10 -3 ? 98* 118* 11 -8
C[C@H](CO)N1C[C@H](C)[C@H](CN(C)Cc2ccccc2)Oc2cc(C#CCN(C)C)ccc2S1(=O)=O -50 -2 67 · · · ·
C[C@H]1CN([C@@H](C)CO)C(=O)c2cc(NS(C)(=O)=O)ccc2O[C@H]1CN(C)Cc1ccc(C(=O)O)cc1 11 · -178 · · · ·
C[C@@H]1CN([C@@H](C)CO)C(=O)c2cc(NC(=O)Nc3ccc(F)cc3)ccc2O[C@@H](C)CCCCO[C@@H]1CN(C)S(=O)(=O)c1cn(C)cn1 -54 · -4 · · · ·
C/C=C/c1ccc([C@@H]2[C@@H](CO)N3CCCCN(S(=O)(=O)c4cccc(C)c4)C[C@H]23)cc1 -40 1 ? 108* 84 28 103*
O=C(Nc1ccccc1)N1CC(=O)N2[C@H](C1)[C@@H](c1ccc(C#Cc3cccnc3)cc1)[C@@H]2CO -3 0 · · · · ·
CC(C)NC(=O)Nc1ccc2c(c1)CC(=O)N([C@@H](C)CO)C[C@@H](C)[C@@H](CN(C)S(C)(=O)=O)O2 0 -1 23 · · · ·
CC(C)CC#Cc1cnc2c(c1)C(=O)N([C@@H](C)CO)C[C@@H](C)[C@@H](CN(C)Cc1ccccc1F)O2 -20 0 ? 107* 89 ? 32*
C/C=C/c1ccc2c(c1)O[C@@H](CN(C)C(=O)Nc1cccc(F)c1)[C@H](C)CN([C@H](C)CO)S2(=O)=O -33 3 -102 · · · ·
C[C@H]1CCCCO[C@@H](CN(C)Cc2ccc(C(F)(F)F)cc2)[C@@H](C)CN([C@@H](C)CO)C(=O)c2cc(NS(=O)(=O)c3cccs3)ccc2O1 -53 5 112* 90 58 18 105*
C[C@@H](NC(=O)C[C@@H]1C=C[C@H](NC(=O)C2CCOCC2)[C@H](CO)O1)c1ccccc1 -4 -2 18 · · · ·
CC(C)CC#Cc1ccc2c(c1)O[C@H](CN(C)Cc1cccnc1)[C@@H](C)CN([C@H](C)CO)S2(=O)=O · 9 96* 104* 100* 16 104*
COc1ccccc1-c1ccc2c(c1)O[C@@H](CN(C)C(C)=O)[C@@H](C)CN([C@@H](C)CO)S2(=O)=O 0 0 · · · · ·
CC(C)CC#Cc1ccc2c(c1)O[C@@H](CN(C)S(=O)(=O)c1ccc(F)cc1)[C@H](C)CN([C@@H](C)CO)S2(=O)=O -68 18 · · · · ·
SMILES Pf_Dd2_growth C_diff_growth T_cruzi_growth-1 T_cruzi_growth-2 T_cruzi_growth-3 NIH3T3_tox NIH3T3_tox_2
C[C@H](NC(=O)C[C@H]1C[C@@H]2c3cc(NC(=O)CN(C)C)ccc3O[C@@H]2[C@@H](CO)O1)c1ccccc1 15 1 27 · · · ·
COc1ccc(S(=O)(=O)Nc2ccc3c(c2)CC(=O)N([C@@H](C)CO)C[C@@H](C)[C@H](CN(C)C(=O)NC(C)C)O3)cc1 21 3 34 · · · ·
CCNC(=O)C[C@@H]1CC[C@@H]2[C@H](COC[C@@H](O)CN2C(=O)Nc2ccc(Cl)c(Cl)c2)O1 -8 · 5 · · · ·
C[C@@H]1CCCCO[C@@H](CN(C)C(=O)C2CCCCC2)[C@@H](C)CN([C@H](C)CO)C(=O)c2cc(NS(=O)(=O)c3ccc(Cl)cc3)ccc2O1 -5 6 59 · · · ·
C[C@H](CO)N1C[C@H](C)[C@H](CN(C)S(C)(=O)=O)Oc2c(NC(=O)CCCCCC(=O)Nc3ccccc3N)cccc2C1=O 28 15 · · · · ·
CC(=O)N1[C@@H]2Cn3c(ccc(-c4ccccc4)c3=O)[C@H]1[C@@H](C(=O)N1CCCCC1)[C@@H]2CO 4 -4 14 · · · ·
OC[C@H]1[C@@H](c2ccc(C#CC3CC3)cc2)[C@H]2CN(CCC(F)(F)F)CCCCN21 -18 13 90 · · · ·
CC(C)C#Cc1ccc2c(c1)O[C@H](CN(C)Cc1ccccn1)[C@H](C)CN([C@@H](C)CO)S2(=O)=O -74 26 74 · · · ·
